From PubChem BioAssay (NCI)
Where “and” joins values, the source holds several entries; their conditions need not be identical. Identical values can stand only once. Compounds without any hit were thinned out: in the full panel of roughly 83,000, 20% have a hit.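 Single-dose data. Exposure time 48 hours. Values below 10 considered active.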 Calls of active or inactive are those of the source.

These compounds were tested on SK-MEL-28 melanoma (assay: NCI-60 one-dose screen, 48 h (100 = growth as untreated, 0 = no growth, -100 = all killed)). Conditions: 10 µM unless noted.

Structure (SMILES) | growth
COc1ccc(C(=O)c2ccc(OC)c(OC)c2OC)cc1 | 45.3% (inactive) and 50.3% (inactive)
O=C1/C(=C/c2ccccc2)CN(C(=O)C(Cl)Cl)C/C1=C\c1ccccc1 | -25.7% (active)
C=C(C)[C@@H]1CC[C@]2(C(=O)O)CC[C@]3(C)[C@H](CC[C@@H]4[C@@]5(C)CCC(N)C(C)(C)[C@@H]5CC[C@]43C)[C@@H]12 (some centres undefined) | -70.2% (active)
N#C/C(=C\c1ccc(Br)cc1)n1nnc2c(F)cccc21 | -3.74% (active)
COC1=CC(=O)C(OC)=C(O)C1=O | 102% (inactive)
CC(C)(C)c1cc(NC(=O)Nc2ccc(-c3cn4c(n3)sc3cc(OCCN5CCOCC5)ccc34)cc2)no1 | 42.9% (inactive) and 33.8% (inactive)
COc1cccc(C2C(C#N)=C(N)Oc3cc(OCCCCCC[P+](c4ccccc4)(c4ccccc4)c4ccccc4)ccc32)c1 (centres undefined) | -77.1% (active)
COc1ccc(-c2ccccc2)cc1-c1c(Nc2cc(Cl)cc(Cl)c2O)c(=O)c1=O | 20% (inactive)
Cc1ccc(S(=O)(=O)Nc2cc(Sc3ccccc3)c(O)c3ccccc23)cc1 | 84.8% (inactive)
COC(=O)c1[nH]nc(OC)c1C1(C(C#N)c2nc3ccccc3s2)CCCc2ccccc21 (centres undefined) | 78.9% (inactive)
COc1ccc(-c2cc(-c3cccc(Cl)c3)c(C#N)c(=O)[nH]2)c(OC)c1 | 92.2% (inactive)
Cc1nc(-n2[nH]c(=O)ccc2=O)sc1N=Nc1ccccc1 | 103% (inactive)
COc1ccc(-c2csc(NC(=O)CN3CCN(CCO)CC3)n2)cc1NS(=O)(=O)c1cccc2c(N(C)C)cccc12 | -2.57% (active)
COc1ccc(-c2[nH]c3ccccc3c2-c2ccc(OC)cc2)cc1 | 51.4% (inactive)
COc1ccc(/C=N\Nc2nc(SCC(C)C)nc(-c3ccc(OC)cc3)c2C#N)cc1 | 101% (inactive)
CN(C)C(=O)c1cc2cnc(Nc3ccc(-c4csc5c(=S)cc(N6CCOCC6)oc45)cc3)nc2n1C1CCCC1 | 9.77% (active)
O=C(Nc1ccc2ncsc2c1)c1csc(Nc2ccc3[nH]ncc3c2)n1 | 69.2% (inactive)
NS(=O)(=O)c1ccc(C(=O)N=Nc2c(O)[nH]c3c(F)cccc23)cc1 | 105% (inactive)
C/C=C(\C)C(=O)N[C@H]1CC[C@]2(C)C3CC[C@@]4(C)C(CC[C@@H]4C(C)N(C)C)C3CCC2[C@H]1OC(C)=O (some centres undefined) | -97.5% (active)
CC(=O)N1N=C(c2ccc(Nc3nc(Nc4ccc(F)cc4)nc(Nc4ccc(Cl)cc4)n3)cc2)CC1c1ccc(N(C)C)cc1 (centres undefined) | 60% (inactive)

Structure (SMILES) | growth
ON=C1CCCCCCCC1 | 105% (inactive) and 113% (inactive)
Cc1ccc(NC(=O)c2sc3nc(C)c(C(=O)c4ccccc4)cc3c2N)cc1 | 92% (inactive)
O=C(/C=C/c1ccc([N+](=O)[O-])cc1)c1ccccc1 | 103% (inactive)
COc1cc(CO)cc2cc3ccccc3nc12 | 113% (inactive)
O=C(Cc1ccc(F)cc1)c1ccccc1 | 114% (inactive)
COc1cc(-c2[nH]ncc2Nc2ccc(Cl)cc2)cc(OC)c1OC | 82.1% (inactive)
CC1(Cc2ccccc2)CC2=C(C(=O)O1)C(c1ccccc1)NC(=O)N2 (centres undefined) | 116% (inactive)
C=CCN1C=CC(=O)[C@H](O[Si](C)(C)C(C)(C)C)[C@@H]1/C=C/c1ccccc1 | -68.2% [100 µM] (active)
Cc1ccc(-c2nc3nc(-c4ccc(Cl)cc4)nc(N4CCCNCC4)c3o2)cc1 | 108% (inactive)
CC1=C2[C@@H](CC1)[C@]1(C)O[C@@](C3CC3)(C[C@H]1OC(=O)CO)[C@H]2OC(=O)/C=C/c1ccccc1 | 107% (inactive)
CCN1CCN(C(=O)[C@]23CC[C@@H](C)[C@H](C)[C@@H]2C2=CC[C@@H]4[C@@]5(C)CCC(=O)C(C)(C)[C@@H]5CC[C@@]4(C)[C@]2(C)CC3)CC1 | -64.7% (active)
CCCO/N=C/c1ccccn1 | 107% (inactive) and 99.4% (inactive)
CN(C)CCN1C(=O)c2c(c3c4ccccc4n4c3c3c2c2ccccc2n3C2CC(O)C(O)C4(C)O2)C1=O (centres undefined) | 64.5% (inactive)
CCOC(=O)c1c(-c2ccc(C)cc2)c(C#N)c(=O)n(-c2cccc(C(F)(F)F)c2)c1N | 102% (inactive)
CCCCCCCCCCCCCCCC(=O)O[C@@H]1[C@@H](O)[C@@H](O)C([C@H](NC(=O)[C@@H]2C[C@@H](CCC)CN2C)[C@H](C)Cl)O[C@@H]1SC (some centres undefined) | 112% (inactive)
O=C1/C(=C/c2cn(-c3ccccc3)nc2-c2ccccc2)SC(=S)N1c1ccc(Cl)cc1 | 73.5% (inactive)
CN(C)CCCn1c2c(c3ccc(N4CCNCC4)cc3c1=O)C(=O)c1ccccc1-2 | 59.7% (inactive)
CCOc1ccccc1NC(=O)c1cc2ccccc2cc1O | 87.7% (inactive)
COc1ccc(C/C(C)=C(/c2ccc(OCCN3CCCCCC3)cc2)c2ccc(OC(=O)c3ccccc3)cc2)cc1 | 106% (inactive)
